HCV inhibitor: HCV inhibition; hit rate 3.4% among 340,000; Potency, µM (top dose mostly 41.8 µM), for inactives: at the top dose activity change, negative = inhibition, most hits filed as inhibitors; Huh7.5.1 HCVcc-Cre infection, luciferase reporter, 44 h; active means well fitted inhibition curve with a large enough effect; inconclusive means small, poorly fitted or top-dose-only effect, or another doubt; inactive means no such curve, though single readings can be large or run the other way; further: potency means the concentration at half of the fitted maximal effect
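HCVcc-Cre virus at an moi near 0.5 was added right after compound to cells cultured 4 h from seeding (1,000 cells/well). Luciferase activity was determined 44 h later, 15 min after substrate addition at RT.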
FMDV inh: foot and mouth disease virus antiviral activity. AID 1159524. FMDV antiviral cell-based qHTS. Potency, µM (highest dose often 57.9 µM), inactives show at the top dose activity change, negative = inhibition, actives largely listed as inhibitors. hit rate 1.2% among 410,000; calls by dose curve; tested in HEK293T cells; further: read-out not given here; potency means the concentration at half of the fitted maximal effect; nearly all actives have a fitted effect of over 45% in size
HCMV antiviral: human cytomegalovirus inhibition; HFF cells, HCMV-luciferase reporter, 72 h; stronger effect = lower value; activity change, negative = inhibition, % at 57.5 µM; hit rate 4.5% among 410,000; AID 1259415; in the data active means activity change below about -60%; inconclusive means no clear call, values can overlap the other calls; inactive means above about -39%
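Screen run at 2 compound doses on HFFs infected with reporter HCMV, MOI 1 PFU/cell. Luciferase activity from cell lysates at 72 h post infection gave inhibition relative to buffer-only and Salinomycin wells.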
Vaccinia mCherry: inhibitors of vaccinia virus infection (mCherry reporter signal). Vaccinia virus mCherry reporter infection, fluorescence. Potency, µM (series often up to 36.5 µM), for inactives: top-dose activity change, negative = inhibition, actives largely listed as inhibitors. hit rate 0.63% among 310,000; calls by dose curve; tested in A549 cells; further: potency means the concentration at half of the fitted maximal effect; nearly all actives have a fitted effect of over 35% in size
VACV Venus inh: vaccinia inhibition (Venus reporter) | Vaccinia virus Venus reporter expression, fluorescence | Potency, µM (top dose mostly 36.5 µM), inactives show at the top dose activity change, negative = inhibition, hits mostly inhibitors | hit rate 0.46% among 330,000; calls by dose curve; tested in A549 cells; further: potency means the concentration at half of the fitted maximal effect; nearly all actives have a fitted effect of over 30% in size
* = called active by the depositor; i = inactive; ? = inconclusive; / = not tested or not shown; [ ] = another dose, or the depositor's remark. Rows were chosen to be rich in hits. Some 7.3% of all compounds tested hit in one or more screens of this group. On the % scale 0 is the no-effect control and ±100 the full control effect.

SMILES	HCV inhibitor	FMDV inh	HCMV antiviral	Vaccinia mCherry	VACV Venus inh
CC(OC(=O)C1CCN(S(=O)(=O)c2ccc(C(C)(C)C)cc2)CC1)C(=O)N(C)C1CCCCC1 (configuration not stated)	?	39.8µM*	?	/	/
Cc1cc(C)cc(Nc2sc(C(=O)c3ccccc3)c(N)c2S(=O)(=O)c2ccccc2)c1	/	-35.0%	19.8	-24.2%	-6.1%
CCCCCCC[C@@H](C/C=C/CCC(=O)O)OC	-2.7%	-11.4%	1.5	i	0.0%
CC(C)(C)c1ccc(S(=O)(=O)N2CCC(Oc3ccc(-n4cnnn4)cc3)CC2)cc1	/	-25.3%	-24.6	-7.0%	-10.3%
COc1ccc(C)cc1NC(=O)c1ccccc1NS(=O)(=O)c1ccc(Cl)s1	?	-25.2%	-61.1*	/	/
Cc1ccccc1C(c1c(C)n(C)n(-c2ccccc2)c1=O)c1c(C)n(C)n(-c2ccccc2)c1=O	/	?	17.9	4.8%	18.2%
CCN(CC)c1ccc2c(c1)CCCN2	11.2µM*	/	/	/	/
COCCCNC(=S)N/N=C/c1ccccc1O	-18.3%	55.3%	-62.0*	/	/
COc1ccc(C(=O)/C=C/c2ccccc2)c(OC)c1	-1.4%	-16.8%	-68.1*	?	?
Cc1cc(C)n(-c2ccc(C(=O)Nc3ccc(N4CCOCC4)cc3)cc2)n1	9.2%	3.8%	-32.1	/	?
C/C(=N\Nc1nc(Cl)c(Cl)cc1Cl)c1ccc(S(=O)(=O)NCc2ccco2)cc1	6.31µM*	-34.1%	?	?	-29.8%
CCc1nn(C(C)C(=O)NC(C)CCc2ccco2)c(=O)c2cc3occc3n12 (configuration not stated)	10µM*	2.2%	/	/	-14.6%
Cn1ccc2c(/C=C/c3ccc(F)cc3)cc3c(c21)C1CCC3C1 (configuration not stated)	/	-11.3%	-66.8*	i	1.5%
CN1OC(C)(CC(=O)N2CCc3ccccc3C2)N=C1c1ccco1 (configuration not stated)	/	/	-11.0	/	/
Cc1ccc(CNC(=O)C2CC3Cn4c(nc5ccccc54)C3N2C)o1 (configuration not stated)	14.3%	-11.7%	2.5	i	-5.2%
COC(=O)[C@H](Cc1ccccc1)N1CC=CS1(=O)=O	/	/	3.5	/	/
CN(C)c1ccc(-c2nc3ccccn3c2/N=C/c2ccc(Br)cc2)cc1	24.9%	12.6µM*	?	-20.1%	-10.4%
O=C(/C=C/c1ccc2c(c1)OCO2)c1ccc[nH]1	-2.3%	30.4%	-6.8	?	?
O=c1[nH][nH]c2c([N+](=O)[O-])ccc(F)c12	/	/	-61.5*	/	/
Cc1ccc(-c2nc3sc(CCNS(=O)(=O)c4cc(F)ccc4F)c(C)n3n2)cc1	/	-15.7%	?	?	?
CCCCC[C@H](O)/C=C/[C@H]1C=CC(=O)[C@@H]1C/C=C\CCCC(=O)O	-13.6%[8.37 µM]	6.7%[6.7 µM]	/	-14.6%[3.33 µM]	-15.4%[3.33 µM]
CCc1cc(C(=O)NC2CCCc3c2cnn3-c2ccc(F)cc2F)no1 (configuration not stated)	/	?	-71.3*	?	-28.1%
CC(=O)Nc1ccc(CNc2nc3cc(-c4ccc(F)cc4)sc3c(=O)n2C)cc1	/	-6.4%	?	?	?
CCC(C)N1C(=O)/C(=C\c2ccc(N3CCCCCC3)cc2)C(=O)NC1=S (configuration not stated)	0.7%	?	39.9	0.2%	1.8%
CC(NC(=O)C(NC(=O)OCc1ccccc1)C(C)O)C(=O)OCc1ccccc1 (configuration not stated)	/	/	13.1	/	/
SMILES	HCV inhibitor	FMDV inh	HCMV antiviral	Vaccinia mCherry	VACV Venus inh
Cc1c(C)c2ccc(OCC(=O)N[C@@H](Cc3ccccc3)C(=O)O)cc2oc1=O	5.9%	-0.7%	-76.8*	-2.8%	-5.5%
Cc1ccc(S(=O)(=O)N2C[C@H]3n4c(=O)ccc(=O)n4C[C@H](OC(=O)NCc4ccccc4)[C@@]3(O)C2)cc1	/	0.0%	-60.9*	?	?
COc1ccccc1-c1sc2cc3c(cc2c1-c1ccc(OCCN2CCCCC2)cc1)OCO3	?	?	-32.7	28.2µM*	11.2µM*
COc1cccc(C(NC(C)=O)c2nc(-c3cccc4cccnc34)cs2)c1 (configuration not stated)	/	-3.3%	29.4	-12.2%	-8.7%
C/C(=N\NC(=O)c1ccc(O)cc1)c1ccc2c(c1)Nc1ccccc1S2	10µM*	0.0%	-29.4	-22.5%	?
CCN1CCCC1CNC(=O)c1ccc2c(c1)N(Cc1ccccc1F)C(=O)c1ccccc1S2(=O)=O (configuration not stated)	10µM*	35.2%	-22.1	/	/
Fc1cccc(/C=N/n2c(C3CCCCC3)n[nH]c2=S)c1	9.5%	-11.7%	36.3	/	/
